Compound activity deposited in PubChem by Broad Institute.
aSyn 5UTR act: Activators via SNCA 5'UTR binding, MLPCN. hit rate 7.1% among 300,000. activity score, % (tested at 7.5 µM), hits read low. alpha-synuclein 5'UTR reporter, activators screen; in the data active = activity score below about -60%
The depositor's hits bear a star. The list is a sample of the results.

SMILES	aSyn 5UTR act
O=C(Nc1ccc(Cl)cc1)c1sccc1-n1cccc1	-66*
COc1ccc(C(=O)O/N=C(\N)c2ccccc2)cc1OC	-180*
COc1ccc(/C=C/C(=O)c2ccc3c(c2)OCO3)c(OC)c1	-85*
COc1ccc2cc3c(N)nn(C(=O)c4ccccc4Cl)c3nc2c1	65
O=[N+]([O-])c1ccc(Cc2nnc(-c3ccc(F)cc3)o2)cc1	-86*
CC(=O)c1c(C)[nH]c(C(=O)Nc2ccc(Cl)c(S(=O)(=O)N(C)C)c2)c1C	-174*
O=C(CSCCO)Nc1ccc(C2CCCCC2)cc1	-127*
CC(=O)Nc1ccccc1C(=O)C(=O)Nc1cccc(F)c1	-149*
Cc1cc(NCc2ccccc2)n2ncc(-c3ccccc3)c2n1	-72*
O=C(CSc1nnc(NC(=O)c2ccc(F)cc2F)s1)NC1CC1	-69*
O=C(/C=C\Nc1ccc(Cl)cn1)c1ccc(Br)cc1	-165*
COc1ccc(C(=O)N=C2CCC(C#N)=C3c4cc(OC)c(OC)cc4CCN23)cc1	55
CNc1ncc(C(=O)c2ccc(Cl)cc2)s1	-124*
Nc1nc(NCCOCCO)nc(NC2CCCCC2)c1[N+](=O)[O-]	68
CCOc1ccc(NC(=O)c2cc3ccccc3cc2OC)cc1	-133*
CN(C)c1ccc(/C=N/c2cc(-c3ccccc3)nn2-c2ccccc2)cc1	-133*
CCn1c(CNc2ccc(OC)cc2)nnc1SCC(=O)N1CCCc2ccccc21	-70*
CC1CCCCN1C(=O)CSc1nc2ncccc2[nH]1 (configuration not stated)	-75*
Cc1cc(N)n(-c2cc(C)c3ccccc3n2)n1	-118*
Fc1ccc(NC(=S)Nc2cccc3ccccc23)cc1	-84*
CCOc1ccc(NC(=O)Cn2ncc3ccccc32)cc1	-129*
O=C(/C=C/c1cccc(F)c1)c1ccc(N2CCOCC2)cc1	-80*
O=C(O)c1ccc(Cl)c(S(=O)(=O)Nc2ccc(OCc3ccccc3)cc2)c1	-69*
O=C(Nc1ccc(O)c2c(=O)cc(-c3cccc(Cl)c3)oc12)c1cccc(Cl)c1	61
Cc1cc(C)cc(C(=O)Nc2nc3ccccc3[nH]2)c1	-139*
SMILES	aSyn 5UTR act
Cc1ccc(OCC(=O)N2CCc3ccccc32)cc1	-121*
Cc1cc(Cl)ccc1OCC(=O)Nc1ccccc1CO	-81*
COc1cccc(C(=O)NC(=S)Nc2cccnc2)c1	-153*
COc1ccc(Br)cc1/C=C/C(=O)Nc1ccc2ccccc2c1	-91*
O=C1c2ccccc2C(=O)N1CCN1CCc2ccccc21	-97*
N#Cc1c(/N=C/c2cc(Br)cs2)sc2c1CCC2	-190*
Cc1cccc(N/N=C(\C(N)=O)C2=NC(C)(C)Cc3ccccc32)c1	59
CC1CCN(CCCNC(=O)c2ccc3c(=O)n(CCc4ccccc4)c(=O)[nH]c3c2)CC1	-74*
O=C(Nc1sc2c(c1C(=O)NCc1ccco1)CCCC2)c1ccc2c(c1)OCO2	-187*
CCCn1c(NCc2cc(OC)ccc2OC)nc2ccccc21	-98*
Cc1cccc(OCC(=O)O/N=C(\N)c2ccccn2)c1C	-172*
[2H]C(CCOS(N)(=O)=O)c1ccc(C(C)(C)C)cc1 (configuration not stated)	80
CC1CCCN(c2ccc(C(=O)NCC3CCCO3)cn2)C1 (configuration not stated)	-88*
COc1ccc(-c2nnc(SCC(=O)N3CCOCC3)o2)cc1	-105*
Cn1cc(-c2nnc(-c3ccccc3)o2)c2ccccc21	-64*
CSc1ccccc1C(=O)NCCSc1ccccc1	-66*
Cc1cccc(/C(N)=N/OC(=O)c2ccc(F)cc2)c1	-141*
Cc1cc(C)cc(C(=O)N2CC(=O)Nc3ccccc32)c1	110
CC(C)OC(=O)/C(C#N)=C/c1cn(Cc2ccccc2)c2ccccc12	75
COc1ccccc1OCc1cc(-c2ccccc2)no1	-224*
CC(C)n1cnc2cc(NCc3ccccn3)ccc21	-97*
CCN(CC)C(=O)CSc1ncnc2sc(-c3ccccc3)cc12	-168*
O=C(Cc1ccccc1[N+](=O)[O-])N1CCc2ccccc2C1	-103*
CC(=O)Oc1ccc(-c2nc(-c3cccnc3)no2)cc1	-93*
COc1cc(C2C3=C(Nc4ncnn42)c2ccccc2CC3)cc(OC)c1OC (configuration not stated)	83
SMILES	aSyn 5UTR act
O=C(Nc1nc(-c2ccc(Cl)cc2)cs1)C1CCCO1 (configuration not stated)	-90*
O=C(Nc1nc(-c2ccccn2)cs1)c1cc(Cl)ccc1[N+](=O)[O-]	116
N/C(=N\OC(=O)c1ccc2ccccc2c1)c1cccc([N+](=O)[O-])c1	-67*
O=C(CCc1ccc(S(=O)(=O)N2CCOCC2)cc1)OCc1nc2ccccc2s1	-85*
O=C(Nc1cccc(NC(=O)c2cccs2)c1)c1ccc([N+](=O)[O-])o1	-69*
Oc1ccc2c(c1)oc1cc(O)ccc12	-178*
CCOc1ccc(-n2c(SCC(=O)Nc3nccs3)nc3c(c2=O)SCC3)cc1	57
O=c1c(=Nc2ccccc2O)c(=O)c2ccccc12	-112*
CNC[C@H](Cc1ccccc1)NC[C@@H](Cc1cccc2ccccc12)NCCc1ccc(C)cc1	123
Cc1ccc(C(=O)NC(=S)Nc2cccnc2Cl)cc1	-138*
CCc1ccc(N2Cc3ccccc3C2)cc1	-151*
CC(=C/c1ccccc1)/C=N/n1cnnc1	56
O=C(N/N=C/C(Br)=C\c1ccccc1)c1cccs1	-318*
Cc1cc(NC(=O)c2noc3c2CCc2ccccc2-3)no1	-77*
Nc1c(C(=O)Nc2ccc(Br)cc2)sc2nc(-c3ccco3)ccc12	-171*
Cn1ncc2cc(NC(=S)NC(=O)c3ccccc3)ccc21	-201*
O=C(Nc1ccc(F)cc1)Nc1cccnc1Cl	-81*
Cc1cnc(C(=O)Nc2ccc3c(c2)CCC3)cn1	-136*
CC(C)(C)c1cc(CCC(=O)NNC(=S)NC(=O)c2ccccc2)cc(C(C)(C)C)c1O	66
O=C(Nc1ccc(Cl)cc1)c1ccc2c(c1)OCO2	-84*
Cc1ccc2nc(NC(=O)CSc3nncc(=O)n3N)sc2c1	-98*
O=C(Nc1ccc2c(c1)CCC2)c1cc2ccccc2o1	-188*
COc1ccc(CC(=O)Nc2ccccc2C(=O)NCCc2ccccc2)cc1	-101*
COC(=O)c1ccc(N2CCN(c3ccccc3)CC2)c(N)c1	-134*
O=c1c2ccccc2oc2cc(NCCCN3CCOCC3)ccc12	-127*
SMILES	aSyn 5UTR act
CCOC(=O)C(NC(=O)Nc1ncccn1)(Oc1ccccc1)C(F)(F)F (configuration not stated)	-83*
Nc1c(C(=O)NCc2ccco2)nnn1-c1ccccc1	-125*
Clc1ccc(-c2cn3c(n2)CCC3)cc1	-192*
CCc1cccc2c(C(=O)COC(=O)c3ccc(O)cc3)c[nH]c12	-109*
Cc1ccc(-c2noc(CCCc3ccccc3)n2)cc1	-77*
Fc1cccc(/C=N/Nc2ccccn2)c1	-277*
CN1C(=O)NC(c2ccc(O)cc2)C(C(=O)c2cccs2)C1(O)C(F)(F)F (configuration not stated)	-100*
N/C(=N\OC(=O)CCCc1ccccc1)c1ccccn1	-69*
